Some test systems named below: SR leukemia; RPMI-8226 leukemia; OVCAR-8 ovarian; OVCAR-5 ovarian; OVCAR-4 ovarian; SK-OV-3 ovarian; IGROV1 ovarian; OVCAR-3 ovarian; HS 578T breast; NCI/ADR-RES ovarian.
What all share (assay): NCI-60 one-dose screen, 48 h (100 = growth as untreated, 0 = no growth, -100 = all killed)
Common to all, as to conditions: 10 µM unless noted

Compounds without any hit were thinned out: in the full panel of roughly 83,000, 20% have a hit.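 For each line, cells grew in 96-well plates with the test compound present at a single concentration for 48 hours.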 A number with no mark means an inactive call. The source made the active and inactive calls. How the source made its calls: active means growth percent below 10; inactive means the rest.

As for `C=C(C)[C@@H]1CC[C@]2(C(=O)N3CCN(C)CC3)CC[C@]3(C)[C@H](CC[C@@H]4[C@@]5(C)C/C(=C/c6ccncc6)C(=O)C(C)(C)[C@@H]5CC[C@]43C)[C@@H]12`, the growth in the assay with SR leukemia was 9.44% (active); in the assay on RPMI-8226 leukemia, 20.7%; in the assay with OVCAR-8 ovarian, 49.1%; in the assay on OVCAR-5 ovarian it was 88.8%; in the assay on OVCAR-4 ovarian it was 53%; in the assay on SK-OV-3 ovarian, 88.8%. For the same compound, the growth in the assay with IGROV1 ovarian is 74.8%; in the assay with OVCAR-3 ovarian, 53.3%; in the assay on HS 578T breast, 61.8%; with NCI/ADR-RES ovarian, 57.9%.
For `CC1=C(C(=O)/C=C/c2ccc(N(C)C)cc2)C(c2ccccc2)NC(=S)N1` (stereo unspecified), the growth in the assay on SR leukemia is 96.8%; with RPMI-8226 leukemia, 101%; in the assay with OVCAR-8 ovarian, 102%; in the assay with OVCAR-5 ovarian it was 102%; in the assay with OVCAR-4 ovarian, 107%; in the assay on SK-OV-3 ovarian, 111%. Further, the growth in the assay on IGROV1 ovarian was 98.9%; in the assay on OVCAR-3 ovarian it was 109%; in the assay with HS 578T breast, 98.2%; in the assay on NCI/ADR-RES ovarian it was 100%.
Turning to `O=C(CCN1CCCC1)Nc1ccc2c(Nc3ccc(Br)cc3)c3ccccc3nc2c1`, the growth in the assay with SR leukemia was -22.6% (active); with RPMI-8226 leukemia, -34.9% (active); in the assay with OVCAR-8 ovarian it was 5.94% (active); in the assay on OVCAR-5 ovarian, 41.9%; with OVCAR-4 ovarian, -20.2% (active); with SK-OV-3 ovarian, 57.5%. Moreover, the growth in the assay with IGROV1 ovarian was -21.1% (active); in the assay with OVCAR-3 ovarian it was -65.1% (active); with HS 578T breast it was 58.6%.
On to `O=C(Cc1ccc(/C=C/C(=O)c2nccs2)cc1)Nc1ccccc1`, for which the growth with SR leukemia is 2.31% (active); in the assay with RPMI-8226 leukemia it was 67%; in the assay on OVCAR-8 ovarian it was 90.5%; in the assay with OVCAR-5 ovarian, 99.9%; with OVCAR-4 ovarian, 97.2%; in the assay with SK-OV-3 ovarian it was 112%. Also, the growth is 91.7% in the assay on IGROV1 ovarian, 88.9% in the assay on OVCAR-3 ovarian, 88.5% in the assay on HS 578T breast and 101% with NCI/ADR-RES ovarian.
For the compound `CCc1ccc(CNc2ccc(N3CCOCC3)c(C(=O)O)c2)cc1`, the growth with SR leukemia is 104%; in the assay with RPMI-8226 leukemia, 109%; with OVCAR-8 ovarian it was 102%; in the assay on OVCAR-5 ovarian it was 99.9%; in the assay with OVCAR-4 ovarian it was 110%; in the assay on SK-OV-3 ovarian, 103%. For the same compound, the values for the growth with IGROV1 ovarian, in the assay with OVCAR-3 ovarian and in the assay on HS 578T breast were 102%, 104% and 125%, respectively.
On to `CCN1CCN(CCNc2nccc(-c3c(-c4cccc(OC)c4)nc4occn34)n2)S1(=O)=O`, for which the growth was 96.3% with SR leukemia; 96.2% in the assay on RPMI-8226 leukemia; 99.3% in the assay on OVCAR-8 ovarian; 130% in the assay with OVCAR-5 ovarian; 114% in the assay with OVCAR-4 ovarian; 92% in the assay on SK-OV-3 ovarian. Further, the growth was 79.9% in the assay on IGROV1 ovarian, 107% in the assay on OVCAR-3 ovarian and 114% in the assay on HS 578T breast.
Regarding `CCOC(=O)c1ccc2c(c1)ncn2-c1ccc(NC(=O)Nc2cccc(C)c2)cc1`, the growth with SR leukemia is 19.9%; with RPMI-8226 leukemia, 45.5%; in the assay on OVCAR-8 ovarian it was 83.8%; in the assay with OVCAR-5 ovarian it was 85.5%; in the assay with OVCAR-4 ovarian, 75.7%; in the assay on SK-OV-3 ovarian it was 97.5%. Also, the growth in the assay on IGROV1 ovarian is 98.9%; in the assay on OVCAR-3 ovarian, 96.9%; with HS 578T breast, 84.1%; in the assay with NCI/ADR-RES ovarian, 72.2%.
With `O=S(=O)(NCCCNc1nccc(-c2c(-c3cccc(F)c3)nc3sccn23)n1)c1cccc2ccccc12`, the growth is 62% with SR leukemia; 44.9% in the assay with RPMI-8226 leukemia; 38.5% in the assay with OVCAR-8 ovarian; 80.9% in the assay with OVCAR-5 ovarian; 40.2% in the assay on OVCAR-4 ovarian; 65.8% with SK-OV-3 ovarian. The growth in the assay with IGROV1 ovarian was 22.3%; in the assay on OVCAR-3 ovarian it was 68.7%; in the assay on HS 578T breast, 55.9%.
In the case of `CC(C)(C)CC(C)(C)n1nnnc1C(NC12CC3CC(CC(C3)C1)C2)c1ccccc1` (stereo unspecified), the growth in the assay on SR leukemia was 80.3%; with RPMI-8226 leukemia it was 68.8%; in the assay on OVCAR-8 ovarian, 96%; with OVCAR-5 ovarian, 103%; in the assay with OVCAR-4 ovarian, 88.4%; in the assay with SK-OV-3 ovarian, 120%. Moreover, the growth was 87.1% in the assay on IGROV1 ovarian, 98.1% with OVCAR-3 ovarian and 99.9% in the assay with HS 578T breast.
In the case of `CC(C)N1C(=O)/C(=C2\SC(=S)N(C(C)C)C2=O)SC1=S`, the growth in the assay with SR leukemia was 109%; in the assay with RPMI-8226 leukemia, 92.9%; with OVCAR-8 ovarian it was 96.5%; with OVCAR-5 ovarian, 88%; with OVCAR-4 ovarian, 89.6%; in the assay on SK-OV-3 ovarian it was 113%. Moreover, the growth was 94.4% with IGROV1 ovarian, 98.4% in the assay with OVCAR-3 ovarian, 91.4% in the assay on HS 578T breast and 95.7% with NCI/ADR-RES ovarian.
Regarding `CC(Sc1nc2sc3c(c2c(=O)n1-c1ccc(Cl)cc1)CCCC3)C(=O)Nc1nc(-c2ccc(Br)cc2)cs1` (stereo unspecified), the growth is 97.6% in the assay with SR leukemia; 102% in the assay on RPMI-8226 leukemia; 103% in the assay with OVCAR-8 ovarian; 93.9% in the assay on OVCAR-5 ovarian; 109% in the assay on OVCAR-4 ovarian; 96.6% in the assay on SK-OV-3 ovarian. The results for the growth with IGROV1 ovarian, with OVCAR-3 ovarian and in the assay on HS 578T breast were 96%, 114% and 112%, respectively.
On to `N#C/C(=C\c1ccccn1)c1nc2cc(Cl)ccc2s1`, for which the growth with SR leukemia is 40.3%; in the assay with RPMI-8226 leukemia, 59.3%; in the assay with OVCAR-8 ovarian it was 73.1%; with OVCAR-5 ovarian it was 96.8%; in the assay with OVCAR-4 ovarian it was 71.5%; in the assay on SK-OV-3 ovarian, 62.9%. In addition, the growth in the assay on IGROV1 ovarian was 42%; in the assay with OVCAR-3 ovarian it was 75.4%; in the assay with HS 578T breast it was 53.7%.
As for `C=CCN1C(=O)/C(=C/C(=O)OC)S/C1=N\NC(=O)c1cc2ccc1/C=C\c1ccc(cc1)/C=C\2`, the growth with SR leukemia is 1.79% (active); in the assay with RPMI-8226 leukemia, -9.36% (active); in the assay with OVCAR-8 ovarian, 88.2%; in the assay with OVCAR-5 ovarian it was 96.1%; with OVCAR-4 ovarian it was 97.1%; in the assay on SK-OV-3 ovarian it was 140%. The growth in the assay on IGROV1 ovarian was 89.2%; in the assay with OVCAR-3 ovarian, 86.4%; in the assay on HS 578T breast, 93.6%.
In the case of `COc1cccc2c1c1nc3cc(C)c(C)cc3nc1n2CCN(C)C`, the growth in the assay with SR leukemia was 3.48% (active); in the assay on RPMI-8226 leukemia it was -8.21% (active); in the assay with OVCAR-8 ovarian, 26.4%; with OVCAR-5 ovarian, 28.7%; in the assay on OVCAR-4 ovarian, 35%; with SK-OV-3 ovarian, 39%. Moreover, the results for the growth with IGROV1 ovarian, with OVCAR-3 ovarian and in the assay on HS 578T breast were 5.59% (active), 32.6% and 54.4%, respectively.

The values above are taken from PubChem BioAssay (NCI).
